Test systems include HCT-15 colon; HT29 colon; SNB-75 CNS; SNB-19 CNS; U251 CNS; PC-3 prostate; SK-MEL-5 melanoma; UACC-62 melanoma; LOX IMVI melanoma; SK-MEL-28 melanoma; SK-MEL-2 melanoma; EKVX NSCLC; SN12C renal; UO-31 renal; TK-10 renal; ACHN renal; CAKI-1 renal; CCRF-CEM leukemia; MOLT-4 leukemia.
Assay in all cases: NCI-60 one-dose screen, 48 h (100 = growth as untreated, 0 = no growth, -100 = all killed)
Common to all, as to conditions: 10 µM unless noted

The panel holds about 83,000 compounds, 20% with a hit somewhere; the sample as a whole holds those more often.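 In brief: 96-well plates, 48 h treatment, single concentration, percent growth endpoint.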 Values without a mark were called inactive. Active and inactive are the calls of the source. How the source made its calls: active means growth percent below 10; inactive means the rest.

As for `Cn1ccnc1C(=O)/C=C/c1ccc(CC(=O)NC2CCCCC2)cc1`, the growth in the experiment on HCT-15 colon is 33.1%; in the experiment with HT29 colon, 15.3%; in the experiment on SNB-75 CNS, 3.39% (active); in the experiment with SNB-19 CNS, 46.2%; in the experiment on U251 CNS, 31.4%; with PC-3 prostate it was 59.7%. The growth is 71.3% in the experiment on SK-MEL-5 melanoma; 73.4% in the experiment with UACC-62 melanoma; 44.5% in the experiment with LOX IMVI melanoma; 92.3% in the experiment with SK-MEL-28 melanoma; 108% in the experiment on SK-MEL-2 melanoma; 77.4% with EKVX NSCLC. Moreover, the growth in the experiment on SN12C renal was 61.2%; in the experiment with UO-31 renal, 60.4%; in the experiment on TK-10 renal, 94.8%; in the experiment on ACHN renal, 81.3%; in the experiment with CAKI-1 renal, 66.9%; in the experiment on CCRF-CEM leukemia, 33.5%. The growth with MOLT-4 leukemia was 67.7%.
With `C=C1C(=O)O[C@H]2[C@H]1CC/C(CNC(=O)/C=C/c1ccccc1)=C\CC[C@@]1(C)O[C@@H]21`, the growth with HCT-15 colon was -72.7% (active); in the experiment on HT29 colon it was -22.8% (active); in the experiment on SNB-75 CNS, 86.8%; in the experiment with SNB-19 CNS, 52.5%; with U251 CNS it was 46.1%; in the experiment with PC-3 prostate, 9.48% (active). In addition, the growth in the experiment with SK-MEL-5 melanoma was 40.6%; in the experiment with UACC-62 melanoma, -81.6% (active); in the experiment on LOX IMVI melanoma it was -88% (active); in the experiment on SK-MEL-28 melanoma, -38.1% (active); in the experiment on SK-MEL-2 melanoma, 40.8%; with EKVX NSCLC it was -16.2% (active). In addition, the growth is -32.1% (active) in the experiment on SN12C renal; -85.2% (active) with UO-31 renal; -47.1% (active) in the experiment with TK-10 renal; -34.5% (active) in the experiment with ACHN renal; -88.1% (active) in the experiment on CAKI-1 renal; 1.78% (active) in the experiment on CCRF-CEM leukemia. For the same compound, the growth with MOLT-4 leukemia is -26.4% (active).
Turning to `COc1ccccc1/C=C1\Oc2cc(OCCN3CCCC3)ccc2C1=O`, the growth in the experiment on HCT-15 colon is 39.4%; in the experiment on HT29 colon, 14%; in the experiment on SNB-75 CNS, 90.5%; in the experiment on SNB-19 CNS, 88.9%; in the experiment on U251 CNS, 76.1%; with PC-3 prostate, 83%. Also, the growth was 87.2% in the experiment with SK-MEL-5 melanoma; 97.3% in the experiment on UACC-62 melanoma; 68.1% in the experiment with LOX IMVI melanoma; 91.8% in the experiment with SK-MEL-28 melanoma; 106% in the experiment on SK-MEL-2 melanoma; 85.9% in the experiment with EKVX NSCLC. For the same compound, the growth was 88.8% with SN12C renal; 66.3% in the experiment on UO-31 renal; 97.9% with TK-10 renal; 94.2% in the experiment on ACHN renal; 94.3% in the experiment with CAKI-1 renal; 54.7% in the experiment with CCRF-CEM leukemia. For the same compound, in the experiment with MOLT-4 leukemia, the growth was 68.7%.
As for `CCNC(=O)Oc1ccc(/C(=C(\C)c2ccccc2)c2ccc(OCCN3CCCCC3)cc2)cc1`, the growth with HCT-15 colon was 17%; in the experiment on HT29 colon, -13.8% (active); in the experiment on SNB-75 CNS, 84.7%; in the experiment with SNB-19 CNS it was 79.4%; in the experiment on U251 CNS, 48.6%; with PC-3 prostate, 49.7%. Moreover, the growth is 62.5% in the experiment on SK-MEL-5 melanoma; 52.4% in the experiment on UACC-62 melanoma; 57.3% in the experiment on LOX IMVI melanoma; 47.2% in the experiment with SK-MEL-28 melanoma; 82.8% in the experiment on SK-MEL-2 melanoma; 82% in the experiment with EKVX NSCLC. Moreover, the growth with SN12C renal was 65.2%; in the experiment with UO-31 renal it was 41.2%; in the experiment with TK-10 renal, 83.3%; with ACHN renal, 84.2%; with CAKI-1 renal, 38.5%; in the experiment with CCRF-CEM leukemia it was 72.7%. The growth in the experiment on MOLT-4 leukemia is 51%.
Take `CC(=O)CCC(=O)OCc1cc(=O)c(O)co1`: the growth with HCT-15 colon is 98.2%; with HT29 colon, 101%; in the experiment with SNB-75 CNS, 104%; in the experiment on SNB-19 CNS, 104%; with U251 CNS it was 107%; with PC-3 prostate, 98.7%. Besides, the growth in the experiment with SK-MEL-5 melanoma was 105%; with UACC-62 melanoma, 103%; with LOX IMVI melanoma, 94.6%; in the experiment with SK-MEL-28 melanoma it was 98.1%; in the experiment on SK-MEL-2 melanoma, 113%; in the experiment on EKVX NSCLC it was 109%. The growth in the experiment on SN12C renal was 104%; in the experiment on UO-31 renal, 97.1%; in the experiment on TK-10 renal, 98.5%; with ACHN renal, 101%; in the experiment on CAKI-1 renal, 102%; with CCRF-CEM leukemia, 98%. For the same compound, the growth in the experiment on MOLT-4 leukemia is 102%.
With `CCOC(=O)/C(C#N)=C1/NNC(=Nc2cccnc2)S1`, the growth in the experiment with HCT-15 colon is 101%; in the experiment with HT29 colon, 98.3%; in the experiment on SNB-75 CNS, 92%; in the experiment with SNB-19 CNS, 95.9%; in the experiment with U251 CNS it was 94.1%; in the experiment on PC-3 prostate it was 88.6%. Moreover, the growth in the experiment on SK-MEL-5 melanoma is 98.6%; in the experiment with UACC-62 melanoma, 95.5%; in the experiment with LOX IMVI melanoma, 95.7%; in the experiment on SK-MEL-28 melanoma, 105%; in the experiment with SK-MEL-2 melanoma, 107%; with EKVX NSCLC it was 98.7%. The growth in the experiment on SN12C renal is 98.6%; in the experiment with UO-31 renal, 92.1%; in the experiment on TK-10 renal it was 102%; with ACHN renal, 100%; in the experiment on CAKI-1 renal, 97.1%; with CCRF-CEM leukemia it was 106%. Moreover, the growth in the experiment with MOLT-4 leukemia was 106%.
Consider `COC(=O)C1=C(C(=O)ON)C2C=CC1(C(Cc1ccccc1)Nc1ccccc1)O2` (configuration not stated), for which the growth in the experiment with HCT-15 colon was -53.8% (active); in the experiment on HT29 colon it was 37.9%; in the experiment on SNB-75 CNS, 106%; in the experiment with SNB-19 CNS, 106%; in the experiment with U251 CNS, 94.6%; in the experiment on PC-3 prostate, 100%. Further, the growth in the experiment with SK-MEL-5 melanoma was 104%; in the experiment on UACC-62 melanoma it was 89.9%; in the experiment with LOX IMVI melanoma it was 75.8%; in the experiment with SK-MEL-28 melanoma it was 65.4%; in the experiment on SK-MEL-2 melanoma, 86.7%; with EKVX NSCLC, 91.9%. Further, the growth is 87.4% in the experiment with SN12C renal; 16.9% in the experiment with UO-31 renal; -63.7% (active) with TK-10 renal; -99.7% (active) with ACHN renal; 57.3% in the experiment with CAKI-1 renal; -7.87% (active) in the experiment on CCRF-CEM leukemia. The growth with MOLT-4 leukemia is 12.9%.
`O=C(Nc1cccc(C2=NCCN2)c1)c1ccc(-c2ccc(C(=O)Nc3cccc(C4=NCCN4)c3)cc2)cc1`: the growth is 82.6% in the experiment with HCT-15 colon; 84.5% in the experiment on HT29 colon; 82% in the experiment with SNB-75 CNS; 87% in the experiment with SNB-19 CNS; 86.3% in the experiment with U251 CNS; 97.7% in the experiment on PC-3 prostate. The growth was 36.9% with SK-MEL-5 melanoma; 68.1% in the experiment on UACC-62 melanoma; 97.9% in the experiment on LOX IMVI melanoma; 46.3% in the experiment on SK-MEL-28 melanoma; 105% in the experiment on SK-MEL-2 melanoma; 95.8% in the experiment with EKVX NSCLC. For the same compound, the growth was 61.7% in the experiment on SN12C renal; 99.1% in the experiment on UO-31 renal; 138% with TK-10 renal; 98.4% in the experiment with ACHN renal; 107% with CAKI-1 renal; 89.1% in the experiment with CCRF-CEM leukemia. Also, the growth with MOLT-4 leukemia was 80.9%.

Values taken from PubChem BioAssay (NCI).
